Screens as filed in PubChem.
Shown are actives, neighbours in structure and some others; about 0.9% of the full set was active somewhere.
PPARg SRC3 recr = agonists of human PPARgamma SRC-3 coactivator recruitment; P37231; biochemical PPARgamma/SRC-3 coactivator recruitment assay; activation, % at 8 µM; 200,000 compounds, 0.26% hits; AID 731; in the data active = activation above about 23%
TR-FRET SRC-2 ct = counter-screen for PPARgamma SRC-2 recruitment agonists: TR-FRET artefact; active compounds read high; TR-FRET ratio at 8 µM; 200,000 compounds, 0.4% hits; in the data active = TR-FRET ratio above about 2000
PPARg SRC-2 ag = PPARgamma-driven SRC-2 recruitment agonism; activation, % at 8 µM; P37231; 200,000 compounds, 0.34% hits; PPARgamma LBD-SRC-2 recruitment, biochemical
PPARg SRC1 recr = PPARgamma-driven SRC-1 recruitment agonism; P37231; PPARgamma-SRC-1 coactivator recruitment biochemical assay; activation, % at 8 µM; 200,000 compounds, 0.41% hits; AID 631; in the data active = activation above about 19%
SRC1 TRFRET art = TR-FRET artefact, counter-screen to PPARgamma/SRC-1 agonist assay. TR-FRET detection artefact counter-screen, emission ratio; active compounds read high. TR-FRET ratio at 8 µM. 99,000 compounds, 0.34% hits. AID 1051; in the data active = TR-FRET ratio above about 2300
SRC3 TRFRET art = counter-screen for PPARgamma SRC-3 recruitment agonists: TR-FRET artefact. TR-FRET ratio at 8 µM. PPARgamma/SRC-3 format; active compounds read high. 99,000 compounds, 0.39% hits; in the data active = TR-FRET ratio above about 2000
PPARg SRC2 ag = human PPARgamma SRC-2 recruitment agonism, confirmation; shares compounds with PPARg SRC3 recr; biochemical SRC-2 recruitment by PPARgamma; activation, % at 8 µM; 790 compounds, 52% hits; AID 1297
PPARg SRC1 conf = human PPARgamma SRC-1 recruitment agonism, confirmation; shares compounds with PPARg SRC3 recr; PPARgamma–SRC-1 coactivator recruitment biochemical assay; activation, % at 8 µM; 790 compounds, 43% hits; in the data active = activation above about 20%
PPARg SRC3 conf = human PPARgamma SRC-3 recruitment agonism, confirmation; AID 1301; activation, % at 8 µM; 790 compounds, 29% hits; shares compounds with PPARg SRC3 recr; biochemical PPARgamma-SRC-3 coactivator recruitment, agonist mode; in the data active = activation above about 24%
Target sequence (P37231 whole entry, looked up): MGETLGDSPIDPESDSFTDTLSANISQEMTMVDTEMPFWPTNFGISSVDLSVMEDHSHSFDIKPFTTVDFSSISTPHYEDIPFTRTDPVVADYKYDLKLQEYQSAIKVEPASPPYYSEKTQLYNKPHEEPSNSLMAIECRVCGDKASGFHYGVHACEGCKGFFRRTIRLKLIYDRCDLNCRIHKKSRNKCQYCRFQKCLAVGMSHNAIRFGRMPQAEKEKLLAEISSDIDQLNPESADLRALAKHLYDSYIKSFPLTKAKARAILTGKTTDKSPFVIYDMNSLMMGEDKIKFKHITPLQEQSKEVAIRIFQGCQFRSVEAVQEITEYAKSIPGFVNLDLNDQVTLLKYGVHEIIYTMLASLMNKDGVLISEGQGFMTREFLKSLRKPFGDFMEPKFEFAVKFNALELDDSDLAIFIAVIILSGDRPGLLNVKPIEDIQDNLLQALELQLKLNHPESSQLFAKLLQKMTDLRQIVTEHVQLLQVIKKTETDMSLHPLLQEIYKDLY
Target sequence (Q9Y6Q9 whole entry, looked up): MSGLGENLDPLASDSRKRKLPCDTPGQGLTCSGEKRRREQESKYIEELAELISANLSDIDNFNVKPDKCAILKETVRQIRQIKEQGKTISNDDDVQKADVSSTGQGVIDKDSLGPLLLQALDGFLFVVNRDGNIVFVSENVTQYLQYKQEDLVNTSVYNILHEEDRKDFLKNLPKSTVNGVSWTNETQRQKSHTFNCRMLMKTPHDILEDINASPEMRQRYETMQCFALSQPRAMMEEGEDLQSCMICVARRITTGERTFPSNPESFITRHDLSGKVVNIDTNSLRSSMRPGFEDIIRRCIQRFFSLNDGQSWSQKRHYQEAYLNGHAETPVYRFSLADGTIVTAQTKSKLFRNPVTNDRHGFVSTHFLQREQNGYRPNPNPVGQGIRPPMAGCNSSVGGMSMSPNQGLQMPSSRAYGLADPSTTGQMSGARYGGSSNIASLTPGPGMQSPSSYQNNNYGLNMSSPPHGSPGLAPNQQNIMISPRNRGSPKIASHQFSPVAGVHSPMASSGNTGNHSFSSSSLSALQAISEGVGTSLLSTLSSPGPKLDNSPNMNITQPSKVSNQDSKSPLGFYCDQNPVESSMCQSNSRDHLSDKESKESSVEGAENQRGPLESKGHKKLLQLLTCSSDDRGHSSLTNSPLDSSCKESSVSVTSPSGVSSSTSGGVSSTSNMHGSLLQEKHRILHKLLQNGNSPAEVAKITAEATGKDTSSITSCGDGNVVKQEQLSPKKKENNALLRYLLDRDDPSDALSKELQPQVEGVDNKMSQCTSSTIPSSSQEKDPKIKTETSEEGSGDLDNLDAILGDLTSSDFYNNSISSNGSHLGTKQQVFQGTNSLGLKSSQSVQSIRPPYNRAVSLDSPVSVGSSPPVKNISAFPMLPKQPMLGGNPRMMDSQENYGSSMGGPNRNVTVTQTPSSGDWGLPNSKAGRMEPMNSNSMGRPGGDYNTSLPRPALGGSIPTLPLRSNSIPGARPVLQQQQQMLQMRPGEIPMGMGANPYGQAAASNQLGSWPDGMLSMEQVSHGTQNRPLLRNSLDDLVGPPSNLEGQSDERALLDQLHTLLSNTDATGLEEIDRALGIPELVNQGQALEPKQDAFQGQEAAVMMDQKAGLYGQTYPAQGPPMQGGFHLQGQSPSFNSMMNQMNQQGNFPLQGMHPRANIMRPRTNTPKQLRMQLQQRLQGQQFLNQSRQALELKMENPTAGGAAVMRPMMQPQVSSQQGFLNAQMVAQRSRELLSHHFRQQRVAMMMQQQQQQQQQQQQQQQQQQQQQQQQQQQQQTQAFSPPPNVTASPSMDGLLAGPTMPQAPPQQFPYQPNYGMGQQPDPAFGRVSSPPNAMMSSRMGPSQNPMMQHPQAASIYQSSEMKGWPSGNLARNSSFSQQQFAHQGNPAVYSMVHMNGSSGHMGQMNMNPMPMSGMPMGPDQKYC
Numbers stand for hits; i = inactive; nt = no result given. Cut-off read from the data, not from the text of the source, unless noted: active = activation above about 22%; inactive = the rest.

SMILES	PPARg SRC3 recr	TR-FRET SRC-2 ct	PPARg SRC-2 ag	PPARg SRC1 recr	SRC1 TRFRET art	SRC3 TRFRET art	PPARg SRC2 ag	PPARg SRC1 conf	PPARg SRC3 conf
CCn1c(=O)cc(SCC(=O)Nc2ccc(OC)c(OC)c2)c2ccccc21	34.0	2203	41.8	20.5	nt	nt	47.6	32.9	31.6
Cc1cc(C)c2[nH]c(=O)c(CN(Cc3ccc4c(c3)OCO4)Cc3nnnn3C3CCCC3)cc2c1	i	i	i	i	nt	nt	nt	nt	nt
Nc1ccc(Sc2cnn(-c3ccccc3)c(=O)c2Cl)cc1	i	i	i	i	nt	nt	nt	nt	nt
C=CCn1c(NC(=O)c2ccc(Br)o2)c(S(=O)(=O)c2ccccc2)c2nc3ccccc3nc21	27	i	i	34	nt	nt	i	i	i
CCSc1cnn(-c2ccccc2)c(=O)c1SCC	122.7	3615	96.3	68.1	nt	nt	64.9	41.1	47.1
CC(C)c1[nH]nc2c1C(Cc1ccccc1)C(C#N)=C(N)O2 (configuration not stated)	i	i	i	19	nt	nt	i	i	i
Cc1onc(-c2ccccc2Cl)c1C(=O)Nc1nnc(-c2ccc(F)cc2)s1	32	i	22	i	nt	nt	i	i	i
Cc1nnc(SC(C)C(=O)Nc2ccc(Cl)cn2)n1Cc1ccccc1 (configuration not stated)	i	i	i	i	i	i	nt	nt	nt
CCOc1cc(C2C(C#N)=C(N)SC(N)=C2C#N)ccc1OCCN1CCOCC1	46	2438	36	30	nt	nt	i	i	i
CC(C)c1nc2sc3c(=O)[nH]c(=S)[nH]c3c2c2c1CCC2	i	2507	32.9	23.9	2489	2640	23.3	i	i
CCOC(=O)C1CCN(C(=O)CSc2c3c(nc4ccccc24)CCC3)CC1	i	i	23	i	i	i	24	i	i
O=C(Nc1nc(-c2ccc(S(=O)(=O)N3CCCC3)cc2)cs1)c1cccs1	i	i	i	i	nt	nt	nt	nt	nt
O=C(O)c1cccnc1SCC(=O)N1CCCCCC1	i	i	i	20	nt	nt	i	i	i
CN(C)C(=O)COC(=O)c1ccccc1Sc1ccccc1C#N	i	i	i	i	i	i	nt	nt	nt
CCCCCCN1C=CC(=C/C=C(\C#N)C(=O)OCC)C=C1	i	i	i	21	nt	nt	i	i	i
CCn1c(=O)cc(OCC(=O)Nc2cccc(C)n2)c2ccccc21	i	i	i	i	nt	nt	nt	nt	nt
O=Cc1cn(CC(=O)N2CCc3ccccc32)c2ccccc12	i	i	i	i	i	i	nt	nt	nt
O=c1c2oc3ccccc3c2ncn1Cc1cccc(Cl)c1	i	i	i	i	i	i	nt	nt	nt
COC(=O)c1ccc(Cl)c(NC(=O)c2ccc(-c3ccccc3)cc2)c1	i	i	i	i	nt	nt	nt	nt	nt
CCOC(=O)Nc1c(C(=O)OC)[nH]c2cc(OC)ccc12	i	i	i	i	nt	nt	nt	nt	nt
Cn1c(=O)cc(SCC(=O)NCCC2=CCCCC2)c2ccc(Cl)cc21	i	i	i	i	i	i	nt	nt	nt
CCCCc1cc(=O)oc2cc(C)cc(O)c12	i	i	i	i	nt	nt	nt	nt	nt
O=C(O)Cc1ccc(C(=O)c2ccccc2F)s1	i	i	i	i	nt	nt	nt	nt	nt
CCCOc1ccc(N2C(=O)CC(N(CCOC34CC5CC(CC(C5)C3)C4)C(C)=O)C2=O)cc1 (configuration not stated)	i	i	i	i	i	i	nt	nt	nt
Cc1cc(-c2ccc(Br)s2)nc(-n2cccc2)n1	24	2162	25	26	2540	2617	42	29	26
SMILES	PPARg SRC3 recr	TR-FRET SRC-2 ct	PPARg SRC-2 ag	PPARg SRC1 recr	SRC1 TRFRET art	SRC3 TRFRET art	PPARg SRC2 ag	PPARg SRC1 conf	PPARg SRC3 conf
Cc1cccc(-n2c(-c3ccco3)n[nH]c2=S)c1	23	2124	28	25	2623	2283	35	25	26
O=C(CSc1nnc(-c2ccc(S(=O)(=O)N3CCOCC3)cc2)o1)c1ccccc1F	i	i	i	i	nt	nt	nt	nt	nt
CC1N(C)c2cccc3cccc(c23)N1C	i	i	25	i	nt	nt	24	i	i
COc1cc(OC)cc(C(=O)N[C@H](C(=O)NCc2ccco2)C(C)C)c1	i	i	i	i	i	i	nt	nt	nt
CN(C)c1ccc(N=Cc2ccco2)cc1	74	2974	85	67	nt	nt	i	i	i
Cc1cc(NC(=O)c2cc(-c3ccc(C)s3)nc3ccccc23)no1	i	i	i	i	nt	nt	nt	nt	nt
